From PubChem BioAssay (NCATS)
Results filed as inconclusive are left out. Active and inactive are the calls of the source. Unless noted, calls come from the whole dose curve; as a rule, active = well fitted curve in the direction sought with a large enough effect; inconclusive = small, poorly fitted or top-dose-only effect, or another doubt; inactive = no such curve, though single readings can be large; an effect the other way counts as inactive or inconclusive.

What was measured:
[1] = biological target: Lysosomal acid glucosylceramidase (Homo sapiens) (UniProt P04062); test: Glucocerebrosidase-p2 (AID 348; in the data active = potency below about 10 µM; note: potency is the fitted concentration of half-maximal effect); conditions: purified GBA, blue fluorogenic substrate, 40 min
Sequence of Lysosomal acid glucosylceramidase (Homo sapiens) (P04062 whole entry, looked up): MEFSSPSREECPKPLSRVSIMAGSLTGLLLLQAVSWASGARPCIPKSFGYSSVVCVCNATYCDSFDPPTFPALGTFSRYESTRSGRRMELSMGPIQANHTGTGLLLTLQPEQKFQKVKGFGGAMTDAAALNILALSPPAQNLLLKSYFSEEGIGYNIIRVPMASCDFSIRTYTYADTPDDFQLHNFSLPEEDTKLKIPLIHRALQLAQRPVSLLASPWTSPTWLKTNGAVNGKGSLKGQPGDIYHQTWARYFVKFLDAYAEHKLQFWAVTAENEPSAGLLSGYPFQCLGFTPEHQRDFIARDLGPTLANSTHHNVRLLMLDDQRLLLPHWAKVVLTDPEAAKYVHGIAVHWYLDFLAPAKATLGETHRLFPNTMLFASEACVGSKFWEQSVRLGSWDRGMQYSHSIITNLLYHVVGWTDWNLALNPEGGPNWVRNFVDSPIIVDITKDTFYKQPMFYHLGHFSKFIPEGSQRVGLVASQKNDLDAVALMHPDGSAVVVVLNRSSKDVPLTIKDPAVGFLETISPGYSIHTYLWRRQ
How it was run: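 Compounds titrated from 0.6 nM upwards against 0.2 nM enzyme in pH 5.9 citric acid/KH2PO4, taurocholate, tween-20; blue fluorogenic substrate 80 uM, 40 min room temperature, stopped and read Ex 365/Em 440 for AC50.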

[2] = AP1 Signaling Pathway (AID 357; active = well fitted curve in either direction with a large enough effect, not every such curve was filed as active; note: % is set by controls: 0 for no effect and ±100 for the full control effect); conditions: ME-180 AP-1-bla reporter, EGF-induced, beta-lactamase ratio, 5 h; at 7.69 µM (top of the series) unless noted
How it was run: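 ME-180 cells with beta-lactamase reporter under AP-1 response element, stimulated with EC50 EGF; compounds tested in titration series, 5 h at 37 °C. CCF4 substrate added 2.5 h at room temperature; 460/530 nm emission ratio gave %activity and AC50.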

[3] = biological target: Cytochrome P450 1A2 (Homo sapiens) (UniProt P05177); test: p450-cyp1a2 (AID 410; calls by dose curve; note: potency is the fitted concentration of half-maximal effect); conditions: recombinant CYP1A2, luciferin-ME demethylation, luminescence; series mostly up to 57 µM
Sequence of Cytochrome P450 1A2 (Homo sapiens) (P05177 whole entry, looked up): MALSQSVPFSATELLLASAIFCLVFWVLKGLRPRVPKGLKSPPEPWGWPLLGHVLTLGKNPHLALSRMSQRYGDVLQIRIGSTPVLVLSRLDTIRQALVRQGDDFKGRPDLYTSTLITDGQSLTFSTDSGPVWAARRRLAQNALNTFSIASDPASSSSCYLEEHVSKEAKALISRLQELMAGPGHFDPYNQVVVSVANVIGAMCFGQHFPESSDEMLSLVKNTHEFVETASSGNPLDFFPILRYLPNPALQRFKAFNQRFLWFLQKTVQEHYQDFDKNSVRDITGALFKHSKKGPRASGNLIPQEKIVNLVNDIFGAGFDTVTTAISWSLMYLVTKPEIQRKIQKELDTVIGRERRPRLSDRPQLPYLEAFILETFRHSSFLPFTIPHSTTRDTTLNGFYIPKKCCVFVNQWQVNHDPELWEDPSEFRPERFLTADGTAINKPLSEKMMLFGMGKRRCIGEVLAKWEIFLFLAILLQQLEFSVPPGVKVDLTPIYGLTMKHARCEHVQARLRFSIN
How it was run: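 Luminescent readout of luciferin formed from Luciferin-ME by human CYP1A2; data normalized against complete inhibition by 57 uM furafylline. Enzyme 20nM, substrate 100uM at Km, 100mM KPO4 buffer, 60 min reaction at room temperature.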

[4] = NFAT Signaling Pathway (AID 444; active = well fitted curve in either direction with a large enough effect, not every such curve was filed as active;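 note: carbachol stimulus at about its EC50 of 1 µM final; % is set by controls: 0 for no effect and ±100 for the full control effect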); conditions: Jurkat NFAT-bla M1, carbachol, beta-lactamase ratio, 5 h; at 7.69 µM (top of the series) unless noted
How it was run: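 Jurkat cells carrying an NFAT-driven β-lactamase reporter and co-transfected muscarinic M1 receptor were treated with compound plus carbachol (1 uM final, an EC50 level) for 5 h at 37 °C. CCF4 loading followed for 1 h at RT; 460/530 nm ratio gave %activity.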

[5] = Stat Signaling Pathway (AID 446; active = well fitted curve in either direction with a large enough effect, not every such curve was filed as active;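 note: ME-180 cervical cancer cells given 40 pM IL-6 alongside compound; SIE-controlled beta-lactamase reporter measured as 460/530 nm FRET emission ratio; % is set by controls: 0 for no effect and ±100 for the full control effect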); conditions: ME-180 SIE beta-lactamase reporter, IL-6 stimulated, 5 h; at 7.69 µM (top of the series) unless noted
How it was run: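 Screening format detects activators and inhibitors alike: ME-180 SIE-bla cells stimulated at 40 pM IL-6 for 5 hrs with compound, then dual-emission beta-lactamase read at 405 nm excitation.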

[6] = biological target: Glucocorticoid receptor (Homo sapiens) (UniProt P04150); test: GR-GFP Redistribution (AID 450;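 active = compounds whose dose series gives a full or clear partial fitted curve of increased nuclear translocation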; note: potency is the fitted concentration of half-maximal effect); conditions: U2OS GR-GFP nuclear translocation, laser cytometry, 2 h
Sequence of Glucocorticoid receptor (Homo sapiens) (P04150 whole entry, looked up, the tested form may be a part): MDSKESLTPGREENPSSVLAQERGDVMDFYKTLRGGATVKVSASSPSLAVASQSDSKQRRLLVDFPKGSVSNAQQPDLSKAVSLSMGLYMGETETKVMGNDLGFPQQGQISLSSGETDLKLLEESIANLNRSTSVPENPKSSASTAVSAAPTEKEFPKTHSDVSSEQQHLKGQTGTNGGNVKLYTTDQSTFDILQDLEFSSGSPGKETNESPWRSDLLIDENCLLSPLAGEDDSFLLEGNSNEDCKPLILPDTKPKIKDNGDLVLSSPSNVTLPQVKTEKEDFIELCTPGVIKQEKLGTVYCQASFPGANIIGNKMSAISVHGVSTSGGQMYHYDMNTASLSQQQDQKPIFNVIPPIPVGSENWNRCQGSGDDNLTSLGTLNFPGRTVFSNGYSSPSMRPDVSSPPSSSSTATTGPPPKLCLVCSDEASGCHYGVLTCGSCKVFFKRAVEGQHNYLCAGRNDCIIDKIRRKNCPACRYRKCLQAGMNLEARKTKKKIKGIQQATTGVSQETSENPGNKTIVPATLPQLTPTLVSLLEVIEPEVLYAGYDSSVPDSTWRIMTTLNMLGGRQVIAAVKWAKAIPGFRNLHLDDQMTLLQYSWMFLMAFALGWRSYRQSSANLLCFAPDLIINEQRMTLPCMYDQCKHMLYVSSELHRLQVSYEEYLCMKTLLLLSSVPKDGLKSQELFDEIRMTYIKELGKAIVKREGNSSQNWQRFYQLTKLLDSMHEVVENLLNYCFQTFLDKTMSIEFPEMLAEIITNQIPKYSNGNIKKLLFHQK

[7] = biological target: Glucocorticoid receptor (Homo sapiens) (UniProt P04150); test: GR-EFC Redistribution (AID 451; calls by dose curve; note: potency is the fitted concentration of half-maximal effect); conditions: CHO-K1 GR-EFC translocation, beta-gal luminescence, 2 h
How it was run: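 CHO-K1 cells stably expressing nuclear-localized β-gal enzyme acceptor and GR fused C-terminally to the enzyme donor fragment; ligand-driven nuclear translocation restores β-gal by complementation. Compounds titrated up to 46 uM final, 2 h at 37 °C; luminescence read.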

[8] = biological target: Mitogen-activated protein kinase 10 (Mus musculus) (UniProt Q61831); test: JNK3 AlphaScreen Assay (AID 530; active = well fitted curve in either direction with a large enough effect, not every such curve was filed as active;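 note: kinase came from lysate of stimulated human HepG2 cells; signal reports phosphorylation of biotinylated GST-cJun 1-79 at Ser73 with 10 µM ATP; % is set by controls: 0 for no effect and ±100 for the full control effect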); conditions: JNK3 lysate, c-Jun phosphorylation; series mostly up to 57.1 µM
How it was run: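 Inhibitors reduce antibody binding to phosphorylated biotin-cJun, lowering AlphaScreen luminescence. Lysates from HepG2 cells pre-activated by IL-1beta plus TNF-alpha supplied JNK3; compounds were titrated.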

[9] = biological target: Cytochrome P450 3A4 (Homo sapiens) (UniProt P08684); test: qHTS Assay for Activators of Cytochrome P450 3A4 (AID 885); conditions: recombinant CYP3A4, Luciferin-PPXE luminescence, 60 min; series mostly up to 57.1 µM; note: nearly all actives have a fitted effect of over 65% in size
Sequence of Cytochrome P450 3A4 (Homo sapiens) (P08684 whole entry, looked up): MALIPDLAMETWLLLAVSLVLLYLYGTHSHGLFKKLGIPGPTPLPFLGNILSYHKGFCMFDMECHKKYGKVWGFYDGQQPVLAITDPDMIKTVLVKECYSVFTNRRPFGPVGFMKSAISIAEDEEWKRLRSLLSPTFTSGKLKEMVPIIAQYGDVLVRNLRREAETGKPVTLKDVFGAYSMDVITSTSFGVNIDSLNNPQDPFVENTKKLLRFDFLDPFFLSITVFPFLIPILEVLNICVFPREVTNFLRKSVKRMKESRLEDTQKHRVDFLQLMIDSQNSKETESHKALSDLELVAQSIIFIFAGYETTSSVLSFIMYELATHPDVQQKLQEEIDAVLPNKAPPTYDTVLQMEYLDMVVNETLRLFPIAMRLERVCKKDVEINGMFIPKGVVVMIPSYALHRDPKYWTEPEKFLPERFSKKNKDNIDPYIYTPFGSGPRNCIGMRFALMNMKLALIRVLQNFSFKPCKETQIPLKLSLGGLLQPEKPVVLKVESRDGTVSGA
How it was run: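 Steps: enzyme/substrate mix dispensed; compound added, 10 min RT; NADPH regeneration solution added, 60 min RT; luciferin detection buffer stops reaction; 20 min later luminescence measured.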

[10] = biological target: Cytochrome P450 2C19 (Homo sapiens) (UniProt P33261); test: qHTS Assay for Inhibitors and Substrates of Cytochrome P450 2C19 (AID 899); conditions: recombinant CYP2C19, luciferin-H EGE luminescence; series mostly up to 57.1 µM; note: nearly all actives have a fitted effect of over 60% in size; note: potency is the fitted concentration of half-maximal effect
Sequence of Cytochrome P450 2C19 (Homo sapiens) (P33261 whole entry, looked up): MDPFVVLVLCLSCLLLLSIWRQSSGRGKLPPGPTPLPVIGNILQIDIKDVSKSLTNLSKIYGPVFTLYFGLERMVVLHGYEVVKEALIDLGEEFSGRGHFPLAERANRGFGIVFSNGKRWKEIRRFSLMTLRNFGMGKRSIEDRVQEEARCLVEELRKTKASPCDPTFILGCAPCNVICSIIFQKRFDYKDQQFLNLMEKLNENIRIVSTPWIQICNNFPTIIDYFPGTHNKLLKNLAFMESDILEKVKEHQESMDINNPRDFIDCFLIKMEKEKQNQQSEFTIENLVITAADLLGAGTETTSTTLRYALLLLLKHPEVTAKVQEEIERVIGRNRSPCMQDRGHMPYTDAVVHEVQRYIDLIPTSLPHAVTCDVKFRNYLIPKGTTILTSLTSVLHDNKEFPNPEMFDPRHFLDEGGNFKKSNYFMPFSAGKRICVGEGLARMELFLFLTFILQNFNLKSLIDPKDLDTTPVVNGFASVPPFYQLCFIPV
How it was run: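 Human CYP2C19 (5nM) with Luciferin-H EGE at 10uM (its KM) in 50mM KPO4 was preincubated with compound for 10 min at 37C. NADPH regeneration started a 60 min 37C reaction. Luciferin was read by luminescence, normalized to 57uM ketoconazole.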

[11] = Confirmation and Secondary Assay for Modulators of Hemoglobin Beta Chain Splicing at IVS2 654 locus (AID 910); conditions: HeLa EGFP-654 splicing reporter, GFP fluorescence, 48 h; series mostly up to 38.3 µM;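 note: per-well total GFP intensity by laser scanning cytometry after 2-day treatment; % of control where 0% means no effect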
How it was run: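 HeLa cells stably carrying EGFP interrupted by mutant beta-globin IVS2-654 intron (CMV-driven) were treated with compound for 2 days at 37C; corrected splicing was scored as total peak GFP intensity per well (488 nm excitation, 500-520 nm emission).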

[12] = Confirmation and Secondary Assay for Modulators of Hemoglobin Beta Chain Splicing at IVS2 705 locus (AID 930); conditions: HeLa EGFP-705 splicing reporter, GFP fluorescence, 48 h; series mostly up to 38.3 µM;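 note: HeLa cells stably expressing the EGFP-705 splicing reporter; GFP fluorescence per well restored by corrected splicing of the IVS2-705 intron in EGFP; % of control where 0% means no effect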
How it was run: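 Assay measures total GFP intensity per well in HeLa EGFP-705 cells after 2 days with compound; mis-splicing normally truncates EGFP, so fluorescence indicates corrected splicing.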

[13] = qHTS Assay for Lipid Storage Modulators (AID 1519; calls by dose curve); conditions: Drosophila S3 cells, BODIPY lipid droplet/cell ratio, laser cytometry, cells loaded with oleic acid; for activity change, negative = inhibition: at 57.5 µM (top of the series)
How it was run: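 Cells seeded at 5,000 per well were treated with compounds over a concentration series and loaded with oleic acid (400 uM, as added). Lipid droplet fluorescence (488 nm excitation, 500-530 nm channel) was read by laser-scanning cytometry and normalized to 20 uM Triacsin C.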

[14] = Primary qHTS for small molecule stabilizers of the endoplasmic reticulum resident proteome: Secreted ER Calcium Modulated Protein (SERCaMP) assay (AID 1508630); conditions: SH-SY5Y GLuc-SERCaMP (Gaussia luciferase released on ER calcium loss) secretion, thapsigargin, luminescence; series mostly up to 38.4 µM; note: % is set by controls: 0 for no effect and ±100 for the full control effect
How it was run: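 GLuc-SERCaMP-expressing SH-SY5Y cells, pretreated 16 h with compound, are challenged with thapsigargin to empty ER calcium stores; after 4 h, coelenterazine is added directly to the medium and luminescence is imaged.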

[15] = biological target: 3',5'-cyclic-AMP phosphodiesterase 4B (Homo sapiens) (UniProt Q07343); test: qHTS Assay for Inhibitors of PDE-IV (AID 607; active = well fitted activation curve with a large enough effect in the main read-out, with a control signal flat, not every such curve was filed as active; note: % of control where 0% means no effect); conditions: HEK293 ACTOne CNG channel cells, membrane potential fluorescence; series mostly up to 22.9 µM
Sequence of 3',5'-cyclic-AMP phosphodiesterase 4B (Homo sapiens) (Q07343 whole entry, looked up): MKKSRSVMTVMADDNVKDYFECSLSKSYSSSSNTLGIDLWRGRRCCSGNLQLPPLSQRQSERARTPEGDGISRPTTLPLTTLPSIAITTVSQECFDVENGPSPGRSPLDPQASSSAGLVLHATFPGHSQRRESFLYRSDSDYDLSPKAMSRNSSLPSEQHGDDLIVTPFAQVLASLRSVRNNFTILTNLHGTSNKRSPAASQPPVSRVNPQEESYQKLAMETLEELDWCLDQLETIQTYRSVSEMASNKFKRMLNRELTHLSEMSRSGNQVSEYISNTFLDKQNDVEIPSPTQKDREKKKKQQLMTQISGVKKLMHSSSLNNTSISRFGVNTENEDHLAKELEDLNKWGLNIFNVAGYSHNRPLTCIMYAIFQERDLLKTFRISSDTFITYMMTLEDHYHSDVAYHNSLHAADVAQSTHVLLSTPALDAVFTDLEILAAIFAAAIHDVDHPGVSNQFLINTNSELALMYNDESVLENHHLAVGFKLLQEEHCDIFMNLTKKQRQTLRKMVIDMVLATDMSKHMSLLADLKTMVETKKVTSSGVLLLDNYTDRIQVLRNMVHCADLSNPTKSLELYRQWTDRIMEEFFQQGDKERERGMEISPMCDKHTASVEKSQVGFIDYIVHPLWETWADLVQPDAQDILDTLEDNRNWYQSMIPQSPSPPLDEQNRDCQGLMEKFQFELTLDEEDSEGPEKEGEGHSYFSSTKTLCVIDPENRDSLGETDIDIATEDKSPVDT
How it was run: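 The readout is membrane depolarisation from a cAMP-sensing CNG channel, detected with a potential dye at ex 535/em 590. Cells were HEK293-derived (endogenous PDE-IV) at 1000 cells/well, titrated up to 22.9 uM final.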

[16] = biological target: Cytochrome P450 3A4 (Homo sapiens) (UniProt P08684); test: qHTS Assay for Inhibitors and Substrates of Cytochrome P450 3A4 (AID 884); conditions: recombinant CYP3A4, Luciferin-PPXE luminescence; series mostly up to 57.1 µM; note: potency is the fitted concentration of half-maximal effect; nearly all actives have a fitted effect of over 50% in size
How it was run: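 20 nM human CYP3A4 with 25 uM Luciferin-PPXE (at KM) in 200 mM KPO4, preincubated 10 min with compound; NADPH regeneration started a 60 min RT reaction. Luciferin detected by luminescence, normalized to 57 uM ketoconazole as full inhibition.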

[17] = biological target: Cytochrome P450 2C9 (Homo sapiens) (UniProt P11712); test: qHTS Assay for Inhibitors and Substrates of Cytochrome P450 2C9 (AID 883); conditions: recombinant CYP2C9, luciferin-H luminescence, 60 min; series mostly up to 57.1 µM; note: % is set by controls: 0 for no effect and ±100 for the full control effect; nearly all actives have a fitted effect of over 60% in size
Sequence of Cytochrome P450 2C9 (Homo sapiens) (P11712 whole entry, looked up): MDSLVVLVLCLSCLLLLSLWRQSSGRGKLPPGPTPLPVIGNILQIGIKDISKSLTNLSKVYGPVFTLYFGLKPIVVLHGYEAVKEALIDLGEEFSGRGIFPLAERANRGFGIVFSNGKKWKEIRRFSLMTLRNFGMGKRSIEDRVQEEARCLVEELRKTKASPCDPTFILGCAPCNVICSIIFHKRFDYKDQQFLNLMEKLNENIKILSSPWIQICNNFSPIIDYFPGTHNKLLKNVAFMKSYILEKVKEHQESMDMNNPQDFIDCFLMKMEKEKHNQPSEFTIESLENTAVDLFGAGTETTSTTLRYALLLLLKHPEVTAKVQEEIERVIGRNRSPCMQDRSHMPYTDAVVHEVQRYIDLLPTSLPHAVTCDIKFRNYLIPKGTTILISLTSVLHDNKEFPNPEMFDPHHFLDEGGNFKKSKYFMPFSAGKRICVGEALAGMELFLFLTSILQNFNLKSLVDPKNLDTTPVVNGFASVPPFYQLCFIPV
How it was run: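 Human CYP2C9 (10nM) hydroxylated Luciferin-H (100uM, at its KM) to luciferin in 25mM KPO4. Compound was preincubated 10 min at 37C, then NADPH regeneration started a 60 min reaction at 37C. Luminescence was read after detection reagent, normalized to 57uM sulphaphenazole.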

[18] = qHTS Assay for Identification of Small Molecule Agonists for Hypoxia Response Element Signaling Pathway (AID 914; active = well fitted activation curve with a large enough effect in the signal ratio, with a control signal flat, not every such curve was filed as active; the % refers to the signal ratio; note: % of control where 0% means no effect); conditions: ME-180 (cervical carcinoma) HRE-bla reporter, beta-lactamase ratio, CoCl2, 17 h; activation: stronger effect = higher value
How it was run: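 Compounds in a titration series were added to ME-180 reporter cells alongside an EC50 level of CoCl2. After 17 hours, beta-lactamase activity was read as the 460nm/530nm emission ratio of CCF4, giving AC50 values.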

[19] = biological target: Ubiquitin carboxyl-terminal hydrolase 1 (Homo sapiens) (UniProt O94782); test: Inhibitors of USP1/UAF1: Pilot qHTS (AID 504865); conditions: purified USP1/UAF1, Ub-rhodamine cleavage fluorescence; series mostly up to 54.9 µM; note: potency is the fitted concentration of half-maximal effect; nearly all actives have a fitted effect of over 35% in size
Sequence of Ubiquitin carboxyl-terminal hydrolase 1 (Homo sapiens) (O94782 whole entry, looked up): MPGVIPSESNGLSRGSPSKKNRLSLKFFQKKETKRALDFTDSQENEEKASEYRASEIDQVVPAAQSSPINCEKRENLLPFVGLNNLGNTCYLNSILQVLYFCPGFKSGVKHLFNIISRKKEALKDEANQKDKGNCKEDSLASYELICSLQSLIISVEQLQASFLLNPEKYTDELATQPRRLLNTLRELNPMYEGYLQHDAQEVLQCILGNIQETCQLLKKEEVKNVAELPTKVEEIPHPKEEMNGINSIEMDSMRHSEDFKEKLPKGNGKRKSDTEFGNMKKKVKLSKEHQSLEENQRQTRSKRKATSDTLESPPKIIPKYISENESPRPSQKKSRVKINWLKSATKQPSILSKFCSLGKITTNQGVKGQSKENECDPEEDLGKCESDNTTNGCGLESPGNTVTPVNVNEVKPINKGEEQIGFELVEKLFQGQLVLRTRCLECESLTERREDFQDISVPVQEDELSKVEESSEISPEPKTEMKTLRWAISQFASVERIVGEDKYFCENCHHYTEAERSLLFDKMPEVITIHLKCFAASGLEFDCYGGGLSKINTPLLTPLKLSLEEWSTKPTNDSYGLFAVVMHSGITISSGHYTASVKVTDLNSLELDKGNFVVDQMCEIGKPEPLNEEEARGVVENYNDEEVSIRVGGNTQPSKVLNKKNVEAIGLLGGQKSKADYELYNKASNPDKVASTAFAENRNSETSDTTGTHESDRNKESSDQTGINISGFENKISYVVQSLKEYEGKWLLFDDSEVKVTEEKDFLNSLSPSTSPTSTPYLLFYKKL
How it was run: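 USP1/UAF1 complex at 1 nM preincubated 15 min at room temperature with compound, then Ub-Rho substrate added at 150 nM final. Fluorescence (480/540 nm) read kinetically in 50 mM HEPES pH 7.8, 0.5 mM EDTA, 1 mM TCEP, 0.1 mg/ml BSA, 0.01% Tween-20.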

[20] = measured here: cell count channel max response
[21] = measured here: lipid channel max response

c1ccc(CNc2ccnc(-c3ccoc3)n2)cc1
inactive: Potency [1] > 11.4 µM | activity change, negative = inhibition [2] -4.42% | activity change, negative = inhibition [4] 4.39% | activity, negative = inhibition [5] 10.2% | Potency [6] > 46 µM | Potency [7] > 46 µM | outcome [8] | Potency [9] | outcome [11] | outcome [12] | activity change, negative = inhibition [13] 9.38% | Potency [14]
15%: max response [13, 21]
active: Potency [3] 2.51 µM | Potency [10] 3.98 µM
7.25%: max response [13, 20]

COc1ccc2[nH]cc(CCNc3cc(-c4ccccc4C(F)(F)F)ncn3)c2c1
active: Potency [3] 10 µM | Potency [16] 5.01 µM
0.275%: max response [13, 21]
-3.31%: max response [13, 20]
inactive: Potency [1] > 11.4 µM | activity change, negative = inhibition [2] -26.7% | activity change, negative = inhibition [4] 14% | activity, negative = inhibition [5] 0.643% | Potency [6] > 46 µM | Potency [7] > 46 µM | outcome [8] | Potency [15] | outcome [11] | outcome [12] | activity change, negative = inhibition [13] 6.48% | Potency [14]

COc1cccc(-c2nccc(-n3ccnc3)n2)c1
active: Potency [3] 0.0316 µM | Potency [10] 2.51 µM
inactive: Potency [1] > 11.4 µM | activity change, negative = inhibition [2] 9.38% | activity change, negative = inhibition [4] 14% | activity, negative = inhibition [5] -0.599% | Potency [6] > 46 µM | Potency [7] > 46 µM | outcome [8] | Potency [15] | Potency [9] | outcome [11] | outcome [12] | activity change, negative = inhibition [13] 4.69% | Potency [14]
4.96%: max response [13, 20]
13.1%: max response [13, 21]

O=c1c(-c2ccc(F)cc2)nc2cnc(N3CCOCC3)nc2n1C[C@H]1CCCO1
inactive: Potency [1] > 11.4 µM | activity change, negative = inhibition [2] 9.7% | activity change, negative = inhibition [4] 1.18% | activity, negative = inhibition [5] 29.2% | Potency [6] > 9.22 µM | Potency [7] > 46 µM | outcome [8] | Potency [15] | Potency [17] | Potency [10] | activity change, negative = inhibition [13] -21.9% | Potency [14]
-2.6%: max response [13, 21]
16.8%: max response [13, 20]
active: Potency [3] 1.58 µM

Cc1cccc(CNc2ncncc2-c2ccc3c(c2)OCO3)c1
inactive: Potency [1] > 11.4 µM | activity change, negative = inhibition [2] -0.728% | activity change, negative = inhibition [4] -2.79% | activity, negative = inhibition [5] -19.6% | Potency [6] > 46 µM | Potency [7] > 46 µM | outcome [8] | Potency [9] | outcome [11] | activation [18] -16.9% | outcome [12] | activity change, negative = inhibition [13] 12.7% | Potency [14]
7.25%: max response [13, 20]
23.1%: max response [13, 21]
active: Potency [3] 0.126 µM | Potency [16] 0.251 µM | Potency [10] 0.501 µM

CN(C)c1nc(-c2ccoc2)nc2ccccc12
8.73%: max response [13, 20]
active: Potency [3] 0.501 µM | Potency [19] 56.2 µM
inactive: Potency [1] > 11.4 µM | activity change, negative = inhibition [2] -8.03% | activity change, negative = inhibition [4] -9.32% | activity, negative = inhibition [5] 6.57% | Potency [6] > 46 µM | Potency [7] > 46 µM | outcome [8] | Potency [9] | outcome [11] | outcome [12] | activity change, negative = inhibition [13] 8.68% | Potency [14]
18.5%: max response [13, 21]

Cc1cccc(CNc2ncncc2-c2cccc(C#N)c2)c1
9.06%: max response [13, 20]
active: Potency [3] 2.51 µM | Potency [16] 0.199 µM | Potency [10] 3.98 µM
inactive: Potency [1] > 11.4 µM | activity change, negative = inhibition [2] 0.377% | activity change, negative = inhibition [4] -8.33% | activity, negative = inhibition [5] 14.8% | Potency [6] > 46 µM | Potency [7] > 46 µM | outcome [8] | Potency [15] | Potency [9] | outcome [11] | outcome [12] | activity change, negative = inhibition [13] 4.89% | Potency [14]
15.9%: max response [13, 21]
